Compound activity from PubChem BioAssay.
HT1080 IDH1KD tx = HT-1080 IDH1 knockdown cell toxicity (counter line); HT-1080 IDH1 knockdown viability, ATP luminescence, 48 h; hit rate 2% among 360,000; Potency, µM (series often up to 46.1 µM), without a hit: at the top dose activity, negative = toxicity, usual class: cytotoxic;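 also: potency is read from the fitted curve at half-maximal effect; 0% = DMSO wells and -100% = cell-free medium wells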
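% activity derives from luminescence (CellTiter-Glo), normalised to DMSO and no-cell wells. HT-1080-IDH1KD cells, 750/well, had 48 h compound exposure at 37 °C.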
IL-1B inflam inh = inflammasome signaling inhibition, IL-1 beta readout | THP-1 LPS/ATP IL-1B secretion, AlphaLISA, 16 h; active compounds read low | activity change, % at 57.5 µM | hit rate 4.7% among 360,000 | AID 743279; in the data active = activity change below about -50%; inconclusive = mostly about -30% to -49%
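THP-1 cells pretreated 1 hr with compounds (up to 57.5 uM final), then stimulated with LPS (250 ng/mL final) plus ATP (1.25 mM final); secreted IL-1B measured by AlphaLISA after 16 hr, decreased signal indicating inhibition.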
DT40 TDP1 CPT = growth inhibition of DT40 Tdp1-/-;hTDP1 cells with camptothecin (screen for TDP1 inhibitors). chicken DT40 Tdp1-/-;hTDP1 cells + 20 nM CPT, ATP luminescence, 48 h. Potency, µM (doses to about 46.2 µM), inactives show at the top dose activity change, negative = growth inhibition, usual class: inhibitors. hit rate 12% among 420,000; also: potency is read from the fitted curve at half-maximal effect; nearly all actives have a fitted effect of over 55% in size
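Cell growth measured by CellTiter-Glo luminescence after a minimum 48 h, 37 C compound exposure with 20 nM CPT in Tdp1-knockout DT40 cells stably expressing hTDP1, seeded 400/well; qHTS titration format.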
HT1080NT lethal = kills 2HG-producing HT-1080-NT fibrosarcoma cells. AID 686970. HT-1080-NT fibrosarcoma viability, CellTiter-Glo ATP luminescence, 48 h. Potency, µM (highest dose often 46.1 µM), inactives show at the highest dose activity, negative = less viability, usual class: cytotoxic. hit rate 1.6% among 360,000;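 also: NT is the 2HG producing partner of a matched IDH1 knockdown line; potency is read from the fitted curve at half-maximal effect; 0% = DMSO-treated cells and -100% = media-only wells without cells; nearly all actives have a fitted effect of over 55% in size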
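Viability by CellTiter-Glo luminescence after 48 h compound exposure at 37C of HT-1080-NT cells (750/well, RPMI, 5% FBS). % activity scaled between DMSO wells and medium-only wells, then curve-fitted and categorized by curve class.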
DT40 TDP1 no CPT = qHTS for Inhibitors of human tyrosyl-DNA phosphodiesterase 1 (TDP1): qHTS in cells in absence of CPT. DT40 Tdp1-/- hTDP1 cells, no CPT, ATP luminescence, 48 h. Potency, µM (doses to about 46.2 µM), inactives show at the top dose activity change, negative = growth inhibition, actives largely listed as inhibitors. hit rate 15% among 420,000. AID 686978, 2013; also: potency is read from the fitted curve at half-maximal effect; nearly all actives have a fitted effect of over 55% in size
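Seeded 400 DT40-hTDP1 cells/well (vehicle DMSO, no 20 nM CPT); pinned compounds; ≥48 hr at 37 °C; CellTiter-Glo luminescence as viability measure.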
* hit, by the source's call; i = inactive; ? = inconclusive; · = no result given; ! = not confirmed by another sample; [ ] = dose if it differs, or a comment. Rows were chosen to be rich in hits. Some 19% of all compounds tested hit in one or more screens of this group. Unless noted, calls follow the shape of the dose curve; as a rule, active = well fitted curve in the direction sought with a large enough effect; inconclusive = small, poorly fitted or top-dose-only effect, or another doubt; inactive = no such curve, though single readings can be large; an effect the other way counts as inactive or inconclusive. Unless noted, % is scaled to controls: 0 for no effect and ±100 for the full control effect.

SMILES	HT1080 IDH1KD tx	IL-1B inflam inh	DT40 TDP1 CPT	HT1080NT lethal	DT40 TDP1 no CPT
Cc1ccc(NC(=O)C(=O)NCCCN2CCOCC2)c(C)c1	6.4%	7.4	-12.2%	0.2%	-0.6%
O=[N+]([O-])c1cc([N+](=O)[O-])c(Oc2cc(Cl)ccc2Cl)cc1NC1CCCCCCC1	-1.5%	6.5	18.4µM*	1.7%	?
CN1CCN(C(c2cccc(C(F)(F)F)c2)c2nnnn2Cc2ccccc2)CC1 (stereo not given)	?	-54.2*	-25.3%	?	?
COc1cc(CNCCc2ccc(F)cc2)ccc1OCc1ccc(Cl)nc1	?	-55.7*	18.4µM*	?	20.6µM*
O=C(c1ccccc1)c1n[nH]c(-c2ccccc2)cc1=O	15.3%	16.9	5.0%	25.9%	-6.9%
CC1CCN(S(=O)(=O)c2ccc3c(c2)N(CC(=O)NCCN2C(C)CCCC2C)C(=O)CS3)CC1 (stereo not given)	2.2%	-15.1	-21.4%	-7.7%	6.2%
CCCCNC(=O)c1sc2nc(C)cc(COC)c2c1-n1cccc1	-5.4%	0.0	16.4µM*	11.0%	25.9µM*
CC1CCCCN1C(=O)C1CCCN(S(=O)(=O)c2cccc3nsnc23)C1 (stereo not given)	15.5%	60.7	?	12.6%	-19.1%
COc1cccc(N(CC(=O)N2CCN(C)CC2)S(=O)(=O)c2ccc(C)cc2)c1	10.4%	-1.3	-8.4%	3.9%	-9.9%
CCOc1ccc2nc(NC(=O)Cc3cccs3)sc2c1	-23.1%	?	18.4µM*	-20.9%	?
Cn1ccc2cc3c(cc21)CCN3C(=O)Nc1cccnc1	12.4%	-7.5	7.5%	11.6%	?
COc1cc(OC)cc(C(=O)NNC(=O)CCC(=O)c2cc(C)sc2C)c1	15.7%	9.7	-7.6%	6.4%	-16.8%
CCc1ccccc1NS(=O)(=O)c1ccc(OC)c2ncccc12	0.0%	28.0	18.4µM*	-5.0%	10.3µM*
Cc1c(Br)c([N+](=O)[O-])nn1CC(=O)Nc1ccc(C(C)C)cc1	23.1µM*	6.6	?	-28.2%	?
COc1ccc(OC)c(CCNC(=O)Cn2ccc3cc(S(=O)(=O)N4CCCC4)ccc32)c1	-1.6%	6.1	?	1.8%	?
COc1ccc(C(=O)N/N=C(/C)c2cccc(NC(=O)c3ccccc3F)c2)cc1	2.4%	10.1	?	3.9%	?
CCc1ccc(NC(=O)N2CCN(Cc3cc(=O)n4nc(-c5ccccc5OC)sc4n3)CC2)cc1	·	·	?	·	14.6µM*
CCCCn1nnnc1C(c1ccccc1)N1CCN(C)CC1 (stereo not given)	13.2%	3.9	1.9%	21.2%	-14.4%
O=C1ON=C(c2ccccc2)/C1=C/c1ccc(O)cc1	10.4%	-98.5*	23.1µM*	10.0%	?
CN(Cc1cnc2nc(N)nc(N)c2n1)c1ccc(C(=O)NC(CCC(=O)O)C(=O)O)cc1C(F)(F)F (stereo not given)	0.146µM*	0.0	0.0291µM*	?	0.184µM*
Nc1nc(N)nc(-c2cc(O)ccc2O)n1	0.4%	?	8.2µM*	-2.2%	5.8µM*
Cc1cccc(OCc2nnc(SCC(=O)Nc3cccc(C(=O)N4CCOCC4)c3)n2C)c1	1.6%	8.9	1.2%	9.1%	-18.6%
CC1CCC(NC(=O)C2c3ccccc3C(=O)N2Cc2cccs2)CC1 (stereo not given)	19.1%	-2.1	?	7.1%	?
COc1cc(C(=S)N2CCCC2)ccc1OCc1ccccc1	-3.6%	-3.4	1.2%	-0.6%	?
Cc1ccc(S(=O)(=O)N2c3ccccc3OC(C(=O)OC(C)(C)C)(C(=O)OC(C)(C)C)C2CC(=O)c2ccccc2)cc1 (stereo not given)	-10.8%	-27.5	6.51µM*	-3.7%	5.8µM*
SMILES	HT1080 IDH1KD tx	IL-1B inflam inh	DT40 TDP1 CPT	HT1080NT lethal	DT40 TDP1 no CPT
CCNc1ncc2nc(C)c(=O)n(CCOC)c2n1	·	·	-6.0%	·	-5.8%
Cc1ccc(C(=O)N2CCN(S(=O)(=O)N3CCCCC3)CC2)cc1	26.2%	i	-3.6%	13.0%	1.2%
Oc1ccc(CNc2ccccc2F)c2cccnc12	?	105.7	2.06µM*	?	2.06µM*
COc1cc(CNC(C)C23CC4CC(CC(C4)C2)C3)ccc1OCC(=O)NC(C)(C)C (stereo not given)	23.1µM*	-88.0*	-106.8%	?	20.6µM*
CCN1CCCC1Cn1cnc2c([nH]c3ccc(C)cc32)c1=O (stereo not given)	5.2%	-58.4*	-23.2%	1.8%	-17.2%
CC(C)(C)NC(=O)C(c1ccccc1F)n1c(=O)c(-c2ccccc2)nc2ccccc21 (stereo not given)	-0.6%	-3.6	?	9.5%	?
CCc1ccc(S(=O)(=O)Nc2cccc(-c3ccc4nncn4n3)c2)s1	?	26.8	?	?	14.6µM*
CCC1=C(OC(=O)N(CC)CC)N2C(=O)OC(=NCC(=O)OC)[C@]2(Cc2ccccc2)[C@H]2C1=CC[C@H]1C(=O)N(C)C(=O)[C@H]12	1.0%	11.8	-23.5%	10.6%	-19.2%
O=C(Nc1ccccc1Cl)C(Cl)C(=O)c1ccccc1 (stereo not given)	18.2%	-67.7*	14.6µM*	12.3%	13µM*
Cc1nn(-c2ccccc2)c(N)c1Sc1cccc([N+](=O)[O-])c1	-16.0%	-11.4	?	?	?
CC1(C)CC(=O)C=C(NNC(=O)c2ccccc2)C1	0.0%	-18.4	-1.3%	15.1%	-13.3%
COc1ccc(/C=C2\SC(=S)N(C(C)C(=O)NC3C=CS(=O)(=O)C3)C2=O)cc1 (stereo not given)	-18.3%	-61.1*	?	5.2%	-9.0%
O=C(NC1=NC2CCCCC2N1)c1ccccc1 (stereo not given)	18.7%	1.5	0.7%	14.2%	?
Cc1cccc(Nc2nc(-c3ccccc3)c(C(=O)Nc3cccnc3)s2)c1	?	-60.9*	?	?	?
Cc1ccc(CNS(=O)(=O)c2ccc3[nH]c4c(c3c2)CCCC4)cc1	·	·	0.1%	·	-24.4%
CCNc1nc(N)nc(-c2cc(Cl)ccc2O)n1	23.1µM*	-85.5*	?	16.4µM*	20.6µM*
S=C1Cc2ccccc2N1	5.17µM*	-101.4*	0.92µM*	4.61µM*	0.731µM*
CNC(=O)c1c(NC(=O)c2ccc(S(=O)(=O)N3CCCc4ccccc43)cc2)sc2c1CCN(C)C2	-2.9%	61.2	23.1µM*	-5.6%	13µM*
O=C1C(O)=CC(=C(c2ccccc2)c2ccccc2)c2ccccc21	?	-91.8*	?	-7.0%	?
Cc1ccc(/C=N/NC(=O)c2c[nH]c3ccccc23)o1	-23.2%	-4.2	-26.3%	3.2%	-17.3%
Nc1ccc(NC(=O)CCN2CCOCC2)cc1	11.8%	2.4	-1.6%	20.2%	-14.2%
